The source of these data is PubChem BioAssay AID588676 (Johns Hopkins Ion Channel Center, 2011).

Structures are written as SMILES. Out of some 310,000 compounds screened, about 3,900 (1.3%) were called active.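 The calls were made as follows: active = calcium-response B-score plate-corrected more than 3 library SD below zero, starting fluorescence within 5 deviations, no agonist response on first addition; inactive = the rest.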 The full list was thinned out, with actives kept by preference.

The target in the assay is Mas-related G-protein coupled receptor member X1 (Homo sapiens) (UniProt Q96LB2). Kind of assay: blockade of BAM8-22-evoked MrgX1 calcium response – HEK293 cells, Fluo-4 calcium flux, primary screen (AID 588676).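 As to B-score: peak minus trough fluorescence over baseline after final BAM8-22 challenge near maximal dose.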 To be noted: Fluo-4, BAM8-22 antagonism, at 10 µM; active compounds read low. Background: A change in cytosolic calcium serves as a functional read-out for many receptors and channels.
Sequence of Mas-related G-protein coupled receptor member X1 (Homo sapiens) (Q96LB2 whole entry, looked up): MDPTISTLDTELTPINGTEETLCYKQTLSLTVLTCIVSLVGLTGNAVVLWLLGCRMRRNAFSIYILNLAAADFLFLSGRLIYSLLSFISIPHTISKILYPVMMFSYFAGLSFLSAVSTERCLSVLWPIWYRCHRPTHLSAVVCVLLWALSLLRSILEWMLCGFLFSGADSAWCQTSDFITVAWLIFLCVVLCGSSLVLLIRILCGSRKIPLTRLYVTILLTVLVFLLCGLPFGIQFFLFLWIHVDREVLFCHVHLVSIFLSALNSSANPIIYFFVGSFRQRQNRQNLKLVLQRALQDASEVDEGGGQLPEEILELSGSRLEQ
For the molecule `CCN(CC(=O)Nc1cc(Cl)ccc1C)C(=O)Cn1c(=O)cnc2ccccc21`, the B-score entry was “inactive”.

`CC(=O)c1cc(-c2ccccc2)n(CC(=O)NC2CCCCC2)c1C`: the B-score entry is “inactive”.

In the case of `COc1ccc(C(=O)Nc2c(N)nc(SCC(=O)N3CCC(C)CC3)[nH]c2=O)cc1OC`, the B-score was -5.91 (active).

In the case of `O=[N+]([O-])c1ccc2nc(-c3ccccn3)[nH]c2c1`, the B-score result was “inactive”.

As for `O=C(NCCCN1CCCC1=O)c1ccc(S(=O)(=O)Nc2ccccc2)cc1`, the B-score entry was “inactive”.

Turning to `O=C(NC1CCCC1)C(c1ccccn1)N(C(=O)c1csnn1)C1CCCC1` (stereo not drawn), the B-score result is “inactive”.

Consider `CCOc1ccc(C(CC(=O)O)n2cnnn2)cc1OC` (stereo not drawn), for which the B-score result is “inactive”.

For `O=C1CC(c2c(F)cccc2Cl)C(n2cncn2)C(O)=C1C1NCCc2ccccc21` (stereo not drawn), the B-score entry was “inactive”.

In the case of `Cc1ccc(S(=O)(=O)N2CCN(C(=O)COC(=O)c3c(C)cc(C)cc3C)CC2)c(C)c1`, the B-score entry was “inactive”.

For `Cc1ccc2c(CSc3nncs3)cc(=O)oc2c1`, the B-score result is “inactive”.

For `CCc1nnc(NC(=O)c2cccc(S(=O)(=O)N(C)c3ccc(OC)cc3)c2)s1`, the B-score result was “inactive”.

For `CC1(C)CC(=O)CC2(C1)NCC(c1ccccc1Cl)c1c2[nH]c2ccccc12` (stereo not drawn), the B-score result is “inactive”.

On to `O=C(Nc1ccc(Cl)cc1)c1cc2nc(C3CC3)cc(C(F)(F)F)n2n1`, for which the B-score result is “inactive”.

Turning to `Cc1cc(=O)oc2cc(NC(=O)C(C)Oc3ccccc3)ccc12` (stereo not drawn), the B-score result was “inactive”.

As to `CCCn1c(O)c(CN2CCCC(C)C2)c(C)c(C#N)c1=O` (stereo not drawn), the B-score is -5.29 (active).

For `COc1ccc(C(C)NC(=S)NC2CCCCC2)cc1OC` (stereo not drawn), the B-score result was “inactive”.

In the case of `Cc1nccn1CCC1CCCCN1C(=O)CCc1nnc(-c2ccsc2)o1` (stereo not drawn), the B-score is -4.86 (active).

For `CCCCCC1CCC(c2nnc(SCC(C)=O)o2)CC1` (stereo not drawn), the B-score result was “inactive”.

In the case of `O=C1CCC(C(=O)N2CCC(O)(c3ccccc3)CC2)CN1CCc1ccccc1` (stereo not drawn), the B-score result was “inactive”.

As for `CCN1CCN(CCNC(=O)c2ccc(/C=C3/Sc4ccccc4N(Cc4cccc(C)c4)C3=O)cc2)CC1`, the B-score was -7.53 (active).

With `COc1ccccc1OCC(=O)Nc1ccccc1C(=O)NC1CC1`, the B-score result is “inactive”.

As for `CC(NC(=O)CNC(=O)Cc1cccc2ccccc12)c1ccc(S(N)(=O)=O)cc1` (stereo not drawn), the B-score entry was “inactive”.

As for `CN1C(C(=O)NCC2CC2)CC2Cn3c(nc4ccccc43)C21` (stereo not drawn), the B-score entry is “inactive”.

In the case of `O=C(COC(=O)/C=C/c1ccc(OC(F)F)cc1)NC1CCCCC1`, the B-score entry was “inactive”.

Take `CCOC(=O)C1C(=O)NC(N2CCN(c3ccccc3)CC2)=NC1c1ccco1` (stereo not drawn): the B-score entry is “inactive”.

In the case of `Cc1ccccc1NC(=O)CCOc1ccccc1`, the B-score result is “inactive”.

With `COc1ccc([N+](=O)[O-])cc1NC(=O)COC(=O)/C=C/c1ccco1`, the B-score was -24.1 (active).

With `Cc1c(C(=O)NCC(c2ccco2)N2CCCC2)oc2ccc(Cl)cc12` (stereo not drawn), the B-score result is “inactive”.

Consider `CCOC(=O)c1c(NC(=O)CSc2cn(CC)c3ccccc23)sc2c1CCC2`, for which the B-score was -6.48 (active).

As to `COc1cc2c(cc1OC)C(Nc1ccc(S(N)(=O)=O)cc1)=NC(C)(C)C2`, the B-score result was “inactive”.

On to `Cn1cccc1C(=O)NNC(=O)COc1ccc(Br)cc1`, for which the B-score was -5.34 (active).

`Cc1ccc(/C=N/NC(=S)Nc2cccc(S(=O)(=O)N(C)C)c2)o1`: the B-score entry is “inactive”.

`COc1ccc(S(=O)(=O)n2nc(C)c(S(=O)(=O)N3CCOCC3)c2C)cc1`: the B-score result is “inactive”.

On to `CC1(C)CC(=O)C=C(N2CCCC2)C1`, for which the B-score entry was “inactive”.

As to `COc1ccc(CCNC(=O)CCc2cn(C)c3ccccc23)c(OC)c1`, the B-score result was “inactive”.

With `Cc1c(CN2CCCCC2)c(O)n(CCO)c(=O)c1C#N`, the B-score result was “inactive”.

For `CC(C)(C)c1ccc(/C=C/C(=O)Nc2ncccn2)cc1`, the B-score result is “inactive”.

In the case of `NC(=O)NC(=O)C(OC(=O)CCNS(=O)(=O)c1ccccc1)c1ccccc1` (stereo not drawn), the B-score result was “inactive”.

Regarding `O=C(Nc1cccc(-c2nc3ccccc3[nH]2)c1)c1ccc(C(=O)Nc2cccc(-c3nc4ccccc4[nH]3)c2)cc1`, the B-score entry is “inactive”.

Take `CN(C)S(=O)(=O)c1ccc(N2CCCC2)c(C(=O)Nc2cccc(F)c2)c1`: the B-score entry was “inactive”.

With `Cc1cccc(NC(=O)Cc2ccc(Br)cc2)n1`, the B-score result is “inactive”.

Regarding `Cc1cc(N2CCOCC2)nc2ccc(NC(=S)N3CCN(Cc4ccccc4)CC3)cc12`, the B-score result was “inactive”.

On to `O=C(Nc1cccc([N+](=O)[O-])c1)N1CCc2ccccc2C1`, for which the B-score result is “inactive”.

On to `CN(C)c1ccc(-n2cccc2/C=N/n2cnnc2)cc1`, for which the B-score entry was “inactive”.

As for `Clc1ccc(-c2nc3ccccn3c2CN2CCSCC2)cc1`, the B-score is -5.66 (active).

For `COc1ccccc1C(=O)N/C(=C/c1ccco1)C(=O)Nc1ccc(C(=O)O)cc1`, the B-score result was “inactive”.

With `CCOC1CCCCC1NS(=O)(=O)c1ccc(Cl)cc1` (stereo not drawn), the B-score was -6.36 (active).

For the molecule `CC1CCC(N2CC(=O)N(Cc3ccc4c(c3)OCO4)C(c3ccc(F)cc3)C2=O)CC1` (stereo not drawn), the B-score entry is “inactive”.

Regarding `COc1cccc2sc(N(CCCN(C)C)C(=O)CCS(=O)(=O)c3ccccc3)nc12`, the B-score result is “inactive”.

As to `O=C1CCCN1CCCNC(=S)Nc1ccc(F)c(Cl)c1`, the B-score is -4.94 (active).

For the molecule `Cc1cc(OCCCCOc2ccc(C#N)cc2)ccc1[N+](=O)[O-]`, the B-score result is “inactive”.

Consider `O=C(/C(=C/c1cccc(Cl)c1)c1nc2ccccc2[nH]1)c1ccccc1`, for which the B-score result is “inactive”.

For `Cc1c(C=O)c2ccccn2c1C(=O)c1ccncc1`, the B-score entry is “inactive”.

As to `Cc1ccc(S(=O)(=O)N2[C@@H](c3ccccc3F)C(C(=O)O)=CC[C@H]2c2ccc(Cl)cc2)cc1`, the B-score result is “inactive”.

Regarding `CCOC(=O)c1c(C)nc(-c2ccccc2)nc1NC(=O)C(C)C`, the B-score result was “inactive”.

`O=[N+]([O-])c1cc(S(=O)(=O)CCCN2CCOCC2)ccc1F`: the B-score was -6.04 (active).

For `COc1ccc(CC(=O)NCc2nnc(SCC(=O)Nc3nccs3)n2C)cc1`, the B-score result is “inactive”.

Regarding `Cc1cc(NC(=O)COC(=O)c2ccc(F)c(S(=O)(=O)N3CCOCC3)c2)no1`, the B-score result is “inactive”.

Turning to `Nc1cc(OC(=O)c2ccccc2Br)nn1S(=O)(=O)c1ccccc1`, the B-score result was “inactive”.

For the molecule `COc1ccc(COC(=O)c2ccc(Cl)c(S(=O)(=O)N3CCOCC3)c2)cc1F`, the B-score entry was “inactive”.

On to `CCOc1cc2c(Cl)ncnc2c(OCC)c1OCC`, for which the B-score entry was “inactive”.

Regarding `CCOC(=O)N1CCN(C(=O)c2cn(C)c3ccc(S(=O)(=O)N(CC)CC)cc3c2=O)CC1`, the B-score entry was “inactive”.

In the case of `Cc1ccc(N(C(=O)Cc2cccs2)C2C=CS(=O)(=O)C2)cc1Cl` (stereo not drawn), the B-score entry was “inactive”.
